Results taken from PubChem BioAssay (EPA / NIEHS).
Results filed as inconclusive are left out. The source made the active and inactive calls. How the source made its calls: active means hit-call score of the fitted dose curve at least 0.9, where 1 is the maximum; inconclusive means response in the unintended direction; inactive means score below 0.9.

Experiments:
[1] = Tanguay_ZF_120hpf_MORT_legacy: (Legacy) Oregon State University Tanguay Lab 120 Hour Post-fertilization zebrafish Assay for Mortality (AID 2283633)
Procedure, shortened: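 Dechorionated Tropical 5D wild-type zebrafish embryos, one per well from 6 hpf, static exposure in 0.64% DMSO at 28C until 120 hpf. Mortality scored as binary by brightfield microscopy at 24 and 120 hpf.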

[2] = Tanguay_ZF_120hpf_YSE_legacy: (Legacy) Oregon State University Tanguay Lab 120 Hour Post-fertilization zebrafish Assay for Yolk Sac Edema (AID 2283634)
Procedure, shortened: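 Dechorionated Tropical 5D wild-type zebrafish embryos were exposed statically, one per well, from 6 to 120 hpf at 28C in 0.64% DMSO. Yolk sac edema was scored present/absent by brightfield at 120 hpf, and dead embryos were excluded.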

[3] = Tanguay_ZF_120hpf_AXIS_legacy: (Legacy) Oregon State University Tanguay Lab 120 Hour Post-fertilization zebrafish Assay for Body Axis Malformation (AID 2283635)
Procedure, shortened: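 Dechorionated wild-type Tropical 5D zebrafish embryos, one per well, statically exposed from 6 hpf to 120 hpf at 28C in 0.64% DMSO final. Body axis malformation scored present/absent by brightfield microscopy at 120 hpf; dead embryos excluded.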

[4] = Tanguay_ZF_120hpf_EYE_legacy: (Legacy) Oregon State University Tanguay Lab 120 Hour Post-fertilization zebrafish Assay for Eye Malformation (AID 2283636);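 further: binary presence or absence of eye malformation scored by brightfield in 120 hpf larvae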
Procedure, shortened: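 Static waterborne exposure of dechorionated zebrafish embryos (strain Tropical 5D), 6 to 120 hpf, sealed plates at 28C, 0.64% DMSO vehicle. Eye malformation is scored as a binary endpoint, with gain of signal analysed relative to DMSO.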

[5] = Tanguay_ZF_120hpf_SNOU_legacy: (Legacy) Oregon State University Tanguay Lab 120 Hour Post-fertilization zebrafish Assay for Snout Malformation (AID 2283637)
Procedure, shortened: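 Dechorionated zebrafish, individually housed from 6 hpf in covered, sealed wells at 28C with 0.64% DMSO vehicle, were examined at 120 hpf for snout malformation. Responses were binary and analysed positive-direction relative to DMSO.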

[6] = Tanguay_ZF_120hpf_JAW_legacy: (Legacy) Oregon State University Tanguay Lab 120 Hour Post-fertilization zebrafish Assay for Jaw Malformation (AID 2283638)
Procedure: (§1) Tanguay_ZF_120hpf_legacy is a whole embryo, multiplexed endpoint assay using zebrafish larvae exposed for 120 hours post fertilization on a 96-well plate.Tanguay_ZF_120hpf_JAW_legacy is one of one assay component(s) measured or calculated from the Tanguay_ZF_120hpf_legacy assay. It is designed to make measurements of zebrafish development as detected with brightfield microscopy of developing zebrafish embryos.Data from the assay component Tanguay_ZF_120hpf_JAW_legacy was analyzed into 1 assay endpoints. This assay endpoint, Tanguay_ZF_120hpf_JAW_legacy, was analyzed in the positive analysis fitting direction relative to DMSO as the negative control and baseline of activity. […]
(§2) Zebrafish husbandry: Tropical 5D wild-type adult zebrafish were housed in at an approximate density of 1000 per 100 gallon tank at the Sinnhuber Aquatic Research Laboratory, Oregon State University, Corvallis, OR. […] At 24 hpf, embryos were assessed for photomotor response using a custom photomotor response analysis tool (PRAT) and for developmental toxicity endpoints (MO24: mortality at 24 hpf, DP: developmental progression, SM: spontaneous movement, and NC: notochord distortion). At 120 hpf, locomotor activity was measured using Viewpoint Zebralab and assessed for 18 endpoints. […] If mortality occurred for an embryo (at either 24 or 120 hpf), the non-mortality endpoints were not measured.

[7] = Tanguay_ZF_120hpf_OTIC_legacy: (Legacy) Oregon State University Tanguay Lab 120 Hour Post-fertilization zebrafish Assay for Otic Vesicle Malformation (AID 2283639)
Procedure: as §1, with “plate.Tanguay_ZF_120hpf_OTIC_legacy” for “plate.Tanguay_ZF_120hpf_JAW_legacy”, “Tanguay_ZF_120hpf_OTIC_legacy” for “Tanguay_ZF_120hpf_JAW_legacy”, “Tanguay_ZF_120hpf_OTIC_legacy,” for “Tanguay_ZF_120hpf_JAW_legacy,”
as §2

[8] = Tanguay_ZF_120hpf_PE_legacy: (Legacy) Oregon State University Tanguay Lab 120 Hour Post-fertilization zebrafish Assay for Pericardial Edema (AID 2283640)
Procedure, shortened: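 Tropical 5D wild-type zebrafish embryos were statically exposed until 120 hpf at 28C, with 0.64% DMSO final. Pericardial edema was scored by brightfield as present or absent; endpoints were not scored in dead embryos.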

[9] = Tanguay_ZF_120hpf_BRAI_legacy: (Legacy) Oregon State University Tanguay Lab 120 Hour Post-fertilization zebrafish Assay for Brain Malformation (AID 2283641)
Procedure, shortened: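 Tropical 5D wild-type zebrafish embryos exposed statically until 120 hpf at 28C, 0.64% DMSO final, sealed and dark. Brain malformation scored present/absent by brightfield at 120 hpf; dead embryos excluded. Trimethyltin chloride 5uM positive control.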

[10] = Tanguay_ZF_120hpf_SOMI_legacy: (Legacy) Oregon State University Tanguay Lab 120 Hour Post-fertilization zebrafish Assay for Somite Malformation (AID 2283647)
Procedure, shortened: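 Dechorionated Tropical 5D wild-type zebrafish embryos, one per well from 6 hpf, statically exposed at 28C to 120 hpf in 0.64% DMSO; somite malformation scored present/absent by brightfield; trimethyltin 5 uM positive control; dead embryos not scored.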

Measured: outcome

O=C(O)c1ccc([N+](=O)[O-])cc1
inactive: [1] | [2] | [3] | [4] | [5] | [6] | [7] | [8] | [9] | [10]
